One assay concerns EPHA3. The following applies: concentration: 1 μM, replicates: in singlicate, n = 1.
For a further assay, the system named is EPHA4. As to conditions: concentration: 1 μM, replicates: in singlicate, n = 1.
The subject of the next assay is EPHA5. The following applies: concentration: 1 μM, replicates: in singlicate, n = 1.
The next assay has as its system EPHA6. The following applies: concentration: 1 μM, replicates: in singlicate, n = 1.
The subject of a further assay is EPHA7. As to conditions: concentration: 1 μM, replicates: in singlicate, n = 1.
In another assay the test system is EPHA8. As to conditions: concentration: 1 μM, replicates: in singlicate, n = 1.
The subject of a further assay is EPHB1. As to conditions: concentration: 1 μM, replicates: in singlicate, n = 1.
For the next assay, the system named is EPHB2. The following applies: concentration: 1 μM, replicates: in singlicate, n = 1.
In another assay the test system is EPHB3. As to conditions: concentration: 1 μM, replicates: in singlicate, n = 1.
In another assay the test system is EPHB4. As to conditions: concentration: 1 μM, replicates: in singlicate, n = 1.
In the next assay the test system is EPHB6. As to conditions: concentration: 1 μM, replicates: in singlicate, n = 1.
The next assay has as its system ERBB2. As to conditions: concentration: 1 μM, replicates: in singlicate, n = 1.
In another assay the test system is ERBB3. The following applies: concentration: 1 μM, replicates: in singlicate, n = 1.
The subject of the next assay is ERBB4. As to conditions: concentration: 1 μM, replicates: in singlicate, n = 1.
The next assay has as its system T1, ERK1.
T1 construct: gene MAPK3
As to conditions: concentration: 1 μM, replicates: in singlicate, n = 1.

The subject of the next assay is T2, ERK2.
T2 construct: gene MAPK1
As to conditions: concentration: 1 μM, replicates: in singlicate; n = 1.

The test system of another assay is T3, ERK3.
T3 construct: gene MAPK6
The following applies: concentration: 1 μM, replicates: in singlicate, n = 1.

For another assay, the system named is T4, ERK4.
T4 construct: gene MAPK4
The following applies: concentration: 1 μM, replicates: in singlicate, n = 1.

The subject of a further assay is T5, ERK5.
T5 construct: gene MAPK7
The following applies: concentration: 1 μM, replicates: in singlicate, n = 1.

The subject of a further assay is T6, ERK8.
T6 construct: gene MAPK15
The following applies: concentration: 1 μM, replicates: in singlicate; n = 1.

Values joined by “and” are separate entries in the source; they are usually repeats but may differ in a detail not shown here. Equal values may be shown once. Read-outs that look alike come from different tables or passages of the source.
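Note: KINOMEscan kinase panel screen.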

With `NCC(NC(=O)c1cc(-c2cn[nH]c2)c(-c2ccnc3[nH]ccc23)s1)c1ccccc1.O=C(O)C(F)(F)F.O=C(O)C(F)(F)F` (stereo not shown) [GSK1325775], the “%Inh” value is on record as 31% in the assay on EPHA3; 0% with EPHA4; 0% in the assay on EPHA5; 0% with EPHA6; 0% in the assay with EPHA7; 7% in the assay on EPHA8. Besides, the “%Inh” value is 13% in the assay with EPHB1; 0% in the assay on EPHB2; 1% in the assay with EPHB3; 0% in the assay on EPHB4; 12% in the assay with EPHB6; 32% in the assay on ERBB2. Further, the “%Inh” value with ERBB3 worked out at 0%; in the assay on ERBB4 it was 10%; in the assay on ERK1, 0%; with ERK2, 0%; in the assay with ERK3, 20%; in the assay on ERK4, 9%. Further, the “%Inh” value in the assay on ERK5 is reported as 0%; in the assay with ERK8 it was 51%.
On to `CC(C)(CN)c1nc(-c2ccc(Cl)c(O)c2)c(-c2ccncc2)[nH]1.O=C(O)C(F)(F)F` [SB-477794], for which the “%Inh” value was 50% and 61% with EPHA3 (1 µM); 42% and 23% in the assay with EPHA4 (1 µM); 0% and 2% with EPHA5 (1 µM); 74% and 63% in the assay with EPHA6 (1 µM); 35% and 20% in the assay with EPHA7 (1 µM); 87% and 85% with EPHA8 (1 µM). Also, the “%Inh” value in the assay with EPHB1 (1 µM) was 45% and 20%; in the assay with EPHB2 (1 µM), 37% and 30%; in the assay on EPHB3 (1 µM) it was 35% and 14%; with EPHB4 (1 µM), 24% and 38%; in the assay on EPHB6 (1 µM), 2% and 28%; in the assay with ERBB2 (1 µM), 83% and 80%. Also, the “%Inh” value is 42% and 45% in the assay on ERBB3 (1 µM); 26% and 35% in the assay on ERBB4 (1 µM); 0% and 11% in the assay with ERK1 (1 µM); 0% in the assay on ERK2; 20% and 0% in the assay with ERK3 (1 µM); 13% and 20% in the assay with ERK4 (1 µM). Further, the “%Inh” value with ERK5 (1 µM) was 32% and 56%; in the assay on ERK8, 0%.
As for `CSc1ccc(-c2cc3ncnc(SCC(=O)O)c3s2)cc1`, the “%Inh” value in the assay on EPHA3 is listed as 0%; with EPHA4 it was 5%; in the assay on EPHA5 it was 13%; in the assay with EPHA6, 6%; in the assay on EPHA7 it was 0%; with EPHA8 it was 0%. Also, the “%Inh” value in the assay on EPHB1 is 4%; with EPHB2 it was 0%; in the assay on EPHB3, 15%; in the assay on EPHB4, 18%; in the assay with EPHB6, 33%; with ERBB2 it was 22%. Also, the “%Inh” value in the assay with ERBB3 was 7%; in the assay on ERBB4, 0%; with ERK1, 0%; in the assay with ERK2, 19%; with ERK3, 0%; in the assay on ERK4 it was 14%. The “%Inh” value in the assay on ERK5 was found to be 2%; in the assay with ERK8, 18%.
Consider `CN(C1=C(c2ccccc2)C(=O)NC1=O)c1ccccc1` [SB-334860], for which the “%Inh” value worked out at 24% in the assay on EPHA3; 6% with EPHA4; 6% with EPHA5; 10% in the assay with EPHA6; 2% in the assay on EPHA7; 6% in the assay on EPHA8. The “%Inh” value in the assay on EPHB1 came out at 8%; in the assay on EPHB2 it was 20%; in the assay on EPHB3 it was 11%; in the assay on EPHB4, 9%; in the assay on EPHB6, 20%; in the assay with ERBB2, 29%. Also, the “%Inh” value with ERBB3 is 0%; in the assay with ERBB4, 33%; with ERK1, 1%; in the assay with ERK2 it was 13%; in the assay with ERK3 it was 1%; in the assay with ERK4, 44%. Further, the “%Inh” value in the assay on ERK5 and in the assay on ERK8 was 0% in each case.
Consider `CN(C(=O)c1ccc(-c2cc(-c3c[nH]nc3-c3ccccn3)ccn2)cc1)C1CCOCC1` [GW810083], for which the “%Inh” value in the assay on EPHA3 came out at 27%; in the assay with EPHA4, 0%; in the assay with EPHA5, 4%; in the assay with EPHA6, 0%; with EPHA7, 0%; with EPHA8 it was 0%. Further, the “%Inh” value with EPHB1 came to 0%; in the assay on EPHB2 it was 0%; with EPHB3 it was 0%; with EPHB4, 0%; with EPHB6 it was 0%; in the assay on ERBB2 it was 38%. The “%Inh” value was determined as 16% in the assay on ERBB3; 0% with ERBB4; 0% in the assay with ERK1; 4% in the assay on ERK2; 11% in the assay on ERK3; 7% with ERK4. Besides, the “%Inh” value in the assay with ERK5 is listed as 0%; in the assay on ERK8, 1%.
As to `c1ccc(-c2n[nH]cc2-c2ccnc3ccccc23)nc1` [GW271431], the “%Inh” value is given as 14% with EPHA3; 2% in the assay on EPHA4; 0% with EPHA5; 1% with EPHA6; 6% in the assay on EPHA7; 9% in the assay on EPHA8. Besides, the “%Inh” value in the assay with EPHB1 turned out to be 32%; in the assay with EPHB2, 0%; in the assay on EPHB3 it was 7%; in the assay with EPHB4, 11%; in the assay on EPHB6 it was 10%; with ERBB2, 9%. Further, the “%Inh” value with ERBB3 was found to be 0%; with ERBB4 it was 25%; with ERK1 it was 0%; in the assay on ERK2, 6%; in the assay with ERK3 it was 10%; in the assay on ERK4, 11%. Besides, the “%Inh” value in the assay on ERK5 and with ERK8 was 0% each time.
As for `CC(C)Oc1ccc2c(-c3ccnc(Nc4ccc(N5CCN(C)CC5)cc4)n3)cnn2n1` [GW696155], the “%Inh” value in the assay with EPHA3 is reported as 33%; in the assay with EPHA4, 1%; with EPHA5 it was 0%; in the assay with EPHA6, 11%; in the assay with EPHA7, 7%; with EPHA8 it was 9%. Besides, the “%Inh” value turned out to be 9% in the assay on EPHB1; 0% with EPHB2; 13% in the assay with EPHB3; 26% in the assay with EPHB4; 70% in the assay with EPHB6; 53% in the assay with ERBB2. Also, the “%Inh” value with ERBB3 is recorded as 14%; with ERBB4, 39%; in the assay on ERK1, 0%; in the assay with ERK2, 0%; with ERK3 it was 92.1%; with ERK4, 47%. For the same molecule, the figures for the “%Inh” value with ERK5 and in the assay with ERK8 were 45% and 98%, respectively.
For the molecule `Cc1c2ccc(N(C)c3ccnc(Nc4cccc(S(N)(=O)=O)c4)n3)cc2nn1Cc1ccccc1.Cl.Cl` [GW787226], the “%Inh” value was 15% with EPHA3; 21% in the assay with EPHA4; 0% with EPHA5; 19% in the assay with EPHA6; 0% in the assay on EPHA7; 39% in the assay with EPHA8. Further, the “%Inh” value in the assay on EPHB1 came to 12%; in the assay with EPHB2 it was 20%; with EPHB3 it was 7%; with EPHB4 it was 0%; in the assay on EPHB6, 98.9%; in the assay with ERBB2, 0%. Also, the “%Inh” value in the assay on ERBB3, in the assay with ERBB4, in the assay on ERK1, in the assay on ERK2, in the assay on ERK3 and in the assay on ERK4 was 0% in each case. Also, the “%Inh” value with ERK5 amounted to 12%; in the assay with ERK8 it was 3%.

Values taken from paper PMC5540273 (PLoS ONE, 2017).
